Screens: PubChem BioAssay, several laboratories
PostGolgi yeast – growth inhibition of a yeast mutant, post-Golgi transport screen; post-Golgi transport phenotypic cell assay; inhibition, % at 10 µM; actives 0.9% (n = 98,000); AID 739;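 further: yeast cells grown in 1536-well plates; yeast grown about 18 h at 30C before absorbance read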
PostGolgi ctrl – growth of the yeast control strain, post-Golgi counter-screen; efflux-deficient yeast background strain, growth absorbance A615, 16 h; inhibition, % at 10 µM; actives 5% (n = 98,000); AID 738
PLAP act – activators of human placental alkaline phosphatase; P05187; actives 1.2% (n = 96,000); AID 696; activation fold at 20 µM; purified PLAP enzyme, luminescent substrate read-out; stronger effect = higher value; in the data active means activation fold above about 2
DAT uptake mod – changed human dopamine transporter uptake under cocaine IC80; actives 1.3% (n = 110,000); B-score at 10 µM; Q01959; LLC-PK1 hDAT cells, [14C]-dopamine uptake with cocaine IC80; actives deviate in either direction;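 active means Z score or B-score, a plate-position-corrected score, falls beyond the plate's 99.7% confidence bounds, in either direction; inactive means both scores lie inside the 99.7% bounds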;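 further: scored against the spread of the other compound wells on the same plate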
Target sequence (Q01959 whole entry, looked up): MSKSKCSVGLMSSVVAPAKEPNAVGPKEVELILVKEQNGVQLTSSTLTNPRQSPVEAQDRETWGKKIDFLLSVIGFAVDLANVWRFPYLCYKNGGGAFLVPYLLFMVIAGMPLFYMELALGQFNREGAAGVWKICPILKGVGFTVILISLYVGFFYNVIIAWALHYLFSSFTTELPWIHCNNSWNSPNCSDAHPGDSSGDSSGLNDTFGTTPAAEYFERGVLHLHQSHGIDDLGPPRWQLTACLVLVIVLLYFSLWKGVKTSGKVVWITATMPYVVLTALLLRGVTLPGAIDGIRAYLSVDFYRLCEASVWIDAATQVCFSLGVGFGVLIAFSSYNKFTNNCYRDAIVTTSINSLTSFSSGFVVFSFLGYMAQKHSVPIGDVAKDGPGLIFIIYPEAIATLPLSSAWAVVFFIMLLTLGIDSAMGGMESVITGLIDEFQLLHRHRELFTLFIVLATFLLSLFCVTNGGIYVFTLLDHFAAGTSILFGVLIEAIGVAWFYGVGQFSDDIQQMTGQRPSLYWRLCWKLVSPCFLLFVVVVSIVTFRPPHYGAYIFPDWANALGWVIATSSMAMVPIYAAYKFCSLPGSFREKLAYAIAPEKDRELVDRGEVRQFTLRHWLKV
Cav3 T inh – human Cav3.2 channel inhibition, primary screen; Cav3.2-expressing cells, Fluo-4 calcium fluorescence FDSS; stronger effect = lower value; B-score at 10 µM; actives 4% (n = 100,000); AID 449739;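 active means single-dose well whose peak fluorescence ratio is a statistical outlier from its plate by either plate-standardised score or position-corrected B-score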
An asterisk follows results filed as active; . = no result shown. An excerpt weighted towards active compounds, which were near 9.6% of everything screened. Unless noted, no stated cut-off is given here; in the data, active means inhibition above about 30%; inactive means the rest.

SMILES | PostGolgi yeast | PostGolgi ctrl | PLAP act | DAT uptake mod | Cav3 T inh
CCOc1ccccc1C(=O)N(CN1CCCC1=O)c1cccc(Cl)c1 | -8 | 4 | 1.1 | 0.65 | 0.8
O=C(c1ccc(NS(=O)(=O)c2ccccc2)cc1)N1CCN(Cc2ccc3c(c2)OCO3)CC1 | -2 | 5 | 1.5 | 1.3 | -2.4
CN(C)CCNC(=O)c1ccc(CS(=O)(=O)c2ccc(Br)cc2)o1 | . | . | . | -0.0022 | 1.4
CCCOc1ccc(OC(=O)c2ccc(Br)o2)cc1 | -1 | 9 | 0.9 | 0.0073 | -0.049
COC(=O)c1ccc(NC(=O)Nc2ccc(F)cc2)cc1 | 0 | 7 | 0.8 | 0.34 | -3
CCCCn1c(=NC(=O)c2cccnc2)c(C(=O)OCC)cc2c(=O)n3ccccc3nc21 | -2 | 30 | 1 | 0.7 | 1.5
CCC(NC(=O)c1cccc(Cn2cc([N+](=O)[O-])cn2)c1)c1ccc(C(C)C)cc1 (stereo not given) | -5 | 8 | 1.4 | -0.67 | -4.3*
CCOC(=O)N1CCN(c2cc(=O)n(-c3ccc(Br)cc3)c(=O)[nH]2)CC1 | 13 | -5 | 1.1 | 0.058 | 0.23
Cc1ccccc1C(=O)NNC(=O)Cc1cccc2ccccc12 | 2 | 14 | 2* | -0.72 | -0.12
CC1(C)Cc2ccccc2-c2nnc(SCC(=O)Nc3nc4ccccc4s3)n21 | 6 | 7 | 1.1 | -0.53 | -1.5
COc1cc(O)c(C(CCN2CCCC(C)C2)c2ccc(N(C)C)cc2)c(OC)c1 (stereo not given) | . | . | . | 2.2* | 0.65
Cc1cc(C)nc(SCC(=O)Nc2ccc(Br)cn2)n1 | 2 | 3 | 0.9 | -1.1 | -0.98
CC(=O)C1=C(O)C(=O)N(c2nccs2)C1c1ccc(Br)cc1 (stereo not given) | -10 | -4 | 1 | -0.96 | -3.6
COc1ccc(C(=O)/C=C\c2ccc(NC(=O)c3cccs3)cc2)cc1 | -2 | 20 | 0.9 | -1.1 | -1.4
C=CCn1c(SCc2nc(N)nc(N(C)C)n2)nnc1-c1cccnc1 | -3 | 33* | 1.2 | . | .
CCC1(C)Cc2c(sc3nc(NN)n(C)c(=O)c23)CO1 (stereo not given) | -5 | -1 | 2* | 0.27 | 0.19
C/C(=N\OC(=O)NC(C)C)c1sc(-c2ccc(Cl)cc2)nc1C | -2 | 36* | 1.2 | 0.36 | -0.43
Cc1cc(C(=O)N/N=C/c2cc(Br)ccc2OC(=O)c2ccccc2)n[nH]1 | -1 | -5 | 1.1 | . | .
CCc1ccc2[nH]c(=O)c(CN(Cc3ccccc3)C(=O)Nc3ccccc3OC)cc2c1 | 19 | 71* | 1.5 | -0.64 | -4.3*
Cc1ccc(/C=N/NC(=O)CSc2nc3ccccc3n2C)s1 | -5 | -4 | 1 | -0.2 | -1.6
Cc1ccc(SC/C(O)=C(\C#N)c2nc3ccccc3n2C)cc1 | -2 | 37* | 0.9 | 0.1 | -0.41
Cc1nc2ccccn2c1/C(O)=C1\C(=O)C(=O)N(CCN2CCOCC2)C1c1cccs1 (stereo not given) | -6 | 5 | 1.3 | 0.14 | 0.0086
O=C(CSc1nccn1-c1ncc(C(F)(F)F)cc1Cl)c1ccc(Cl)cc1 | 3 | 32* | 1.7 | 2.5 | -2.5*
CCC(CC)=N/N=C/c1c(O)n(CC)c2cc(C3=NNC(=O)CC3)ccc12 | . | . | . | 0.58 | 0.41
CCOc1ccc2nc3c(cc2c1)CN(CCOC)C(=NCCOC)S3 | 2 | 13 | 1.1 | -0.58 | -0.62
SMILES | PostGolgi yeast | PostGolgi ctrl | PLAP act | DAT uptake mod | Cav3 T inh
O=C(NCc1ccccc1)c1ccc(CN(c2ccccn2)S(=O)(=O)c2ccccc2)cc1 | 2 | 12 | 1.5 | 1.1 | 2
Cc1ccc(C(=O)/C=C/c2c[nH]c3ccccc23)cc1 | 5 | 13 | 1 | 0.56 | -1.1
CN(C)c1oc(-c2ccccc2Cl)nc1S(=O)(=O)c1ccccc1 | 3 | 32* | 0.9 | -0.5 | -6.3*
C=CCn1c(SCC(=O)Nc2c(C)n(C)n(-c3ccccc3)c2=O)nc2sc(C)c(-c3ccccc3)c2c1=O | 2 | 14 | 1.5 | 0.38 | -2.4
CCOC(=O)CON1C(=O)c2ccccc2C1=O | 11 | 2 | 1.3 | -0.78 | 1.1
Cc1cc(C2=CC(C)(c3cc(C)oc3C)Nc3nc(C(F)(F)F)nn32)c(C)o1 (stereo not given) | -15 | 5 | 1.6 | 0.41 | -3.5
CCO[C@H]1OC(C(=O)NCc2nc3ccccc3[nH]2)=C[C@@H](c2ccc(Br)cc2)[C@@H]1CCCO | . | . | . | 0.18 | -2.8
Cc1ccc2nc(SCC(=O)NC(=O)NCc3ccco3)[nH]c2c1 | -5 | 6 | 2* | -0.77 | -3.6
OC(CN1c2ccccc2Sc2ccccc21)Cn1nnc2ccccc21 (stereo not given) | 10 | 47* | 1.4 | . | -0.54
O=C(c1cn(-c2ccccc2)nc1-c1cccs1)N1CCN(c2ccccn2)CC1 | -3 | 54* | 1.6 | 1.3 | -6.2*
Cc1ccc2cc(CN(Cc3ccc4c(c3)OCO4)Cc3nnnn3Cc3ccco3)c(=O)[nH]c2c1 | 11 | 30* | 1.6 | 0.22 | -6.7*
CCOc1cnc(-c2ccc(OC)cc2)o1 | 31* | 13 | 1 | 0.3 | .
COc1ccc(S(=O)(=O)Nc2ccc(S(=O)(=O)Nc3ccc(F)cc3)cc2)cc1C | . | . | . | 1.3 | -6.8*
CCOC(=O)Cc1csc(NC(=O)c2c(O)c3ccccc3n(CC(C)C)c2=O)n1 | 2 | 32* | 1.6 | 0.35 | -2.3
O=C1OCCN1C(=O)[C@H]1[C@H](c2ccc(F)cc2)C(c2ccc(F)cc2)=NN1c1ccc(Br)cc1 | . | . | . | -0.46 | -0.34
O=C(CSc1nc2c(sc3ccccc32)c(=O)n1Cc1ccco1)NCC1CCCO1 (stereo not given) | 6 | 32* | 1.1 | 2.2 | 0.067
CCCNc1nc(NCC)nc(OC)n1 | -1 | 6 | 1.2 | 0.3 | 0.67
COc1ccccc1-c1nnc2sc(C3CCCCC3)nn12 | 7 | 1 | 0.9 | 1.8* | -3
O=C(c1ccccc1)c1ccccc1N/C=C/c1nnnn1-c1ccccc1 | -1 | 35* | 1 | . | -3.3
Cc1cccc(-c2noc(CCC(=O)NCc3ccccc3)n2)c1 | 7 | -5 | 0.8 | 0.041 | -3.1
Cc1c(C(=O)NCC2COc3ccccc3O2)oc2ccc(S(=O)(=O)N3CC(C)CC(C)C3)cc12 (stereo not given) | -9 | 9 | 1.9 | 1.4 | -3.9*
O=C(CN1CCN(c2ccccc2)CC1)Nc1ccc(OCc2ccccc2)cc1 | 2 | 48* | 0.9 | . | -0.77
N/C(COc1ccc(F)cc1)=N\NC(=O)c1cccnc1Oc1ccccc1 | 0 | 1 | 2* | -0.18 | 1.5
CSc1ccc(/C=N/n2c(C)cc(C)cc2=O)cc1 | -3 | 5 | 0.9 | 0.63 | -0.38
CCOC(=O)c1c(NS(=O)(=O)c2ccc(Br)cc2)sc2c1CCC2 | . | . | . | 0.47 | -8.5*
C=CCNc1ncnc2c1cnn2-c1ccc(Cl)cc1 | -2 | 10 | 0.9 | -0.031 | -0.029
CCn1c(Cc2ccc(OC)cc2)nnc1SCC(=O)Nc1nc2ccccc2s1 | 3 | 3 | 1 | -0.91 | -0.2
N#C/C(=C\c1ccc(Cl)cc1)c1nc2ncccc2[nH]1 | 27 | 48* | 1.2 | -0.077 | .
Oc1ccc(/C=N/Nc2cc(N3CCOCC3)nc(N3CCOCC3)n2)cc1 | . | . | . | -0.075 | 0.56
